High-throughput results from PubChem.
Compounds with a hit are over-represented: about 3.6% of the library has one in this group of screens.
PI5P4K alpha inh = qHTS for Inhibitors of phosphatidylinositol 5-phosphate 4-kinase (PI5P4K); Phosphatidylinositol 5-phosphate 4-kinase type-2 alpha (Homo sapiens), P48426; PI5P4Kalpha enzyme, ADP-Glo luminescence, 60 min; stronger effect = lower value; max response, %; 330,000 compounds, 1.2% hits; active means max response of -50% or lower; inconclusive means between -30% and -50%; inactive means -30% or higher; further: value at the top dose of about 77 µM
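Controls without substrate or without enzyme flank wells where PI5P4Kalpha converts substrate using 5 microM ATP (final). Incubation lasts 60 minutes at room temperature; ADP formed is read by ADP-Glo luminescence.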
VDR inh = Inhibitors of the vitamin D receptor (VDR): qHTS; Vitamin D3 receptor (Homo sapiens), P11473; VDR-SRC2-3 peptide fluorescence polarization, 2 h; Potency, µM, most hits filed as inhibitors; 400,000 compounds, 0.93% hits; AID 504847, 2011
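Signal is fluorescence polarization, reporting how far test compounds block the interaction of VDR with the SRC2-3 coregulator peptide after a 2 h room-temperature incubation.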
KAT2A inh = qHTS Assay for Inhibitors of GCN5L2; Potency, µM (titrated, usually from 58.9 µM), hits mostly inhibitors; Histone acetyltransferase KAT2A (Homo sapiens), Q92830; GCN5L2 HAT assay, ThioGlo1 CoA-SH fluorescence; AID 504327, 2011; 390,000 compounds, 0.21% hits
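Titration-based screen in which CoA formation is detected via maleimide probe ThioGlo1 (50uM) turning fluorescent on thiol reaction; substrates H3(1-25) 75uM and acetyl-CoA 70uM, GCN5L2 20nM, 20 min incubation at room temperature.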
PLK1 PBD block = qHTS for Inhibitors of PLK1-PDB (polo-like kinase 1 - polo-box domain): Primary Screen; Potency, µM, actives largely listed as inhibitors; Serine/threonine-protein kinase PLK1 (Homo sapiens), P53350; Plk1 PBD binding of FITC phosphopeptide, fluorescence polarization; 360,000 compounds, 2.8% hits; further: series mostly up to about 57 µM; nearly all actives have a fitted effect of over 65% in size
Rango dissoc inh = qHTS Assay for Inhibitors of RanGTP induced Rango (Ran-regulated importin-beta cargo) - Importin beta complex dissociation. Snurportin-1 (Homo sapiens) + GTP-binding nuclear protein Ran (Homo sapiens) + Importin …. Biochemical FRET Rango-importin beta, RanGTP-induced dissociation. Potency, µM (doses to about 46.1 µM). 340,000 compounds, 0.071% hits. AID 540253, 2011; calls by dose curve; further: nearly all actives have a fitted effect of over 45% in size
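Rango/importin beta premix (0.1/0.25 uM final), PBS + 1 mM DTT + 0.02% Tween-20 + 0.1% BSA; cpd 5 min RT; FRET pre-read; + RanGTP-RCC1 (0.6 uM Ran, 2 mM GTP, 0.2 uM RCC1); 45 min RT; FRET post-read, ex 430, em 486/530 nm.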
Rango-impB inh = qHTS Assay for Inhibitors of Rango (Ran-regulated importin-beta cargo) - Importin beta complex formation; Importin subunit beta-1 (Homo sapiens), Q14974; Potency, µM (series often up to 92.2 µM); 340,000 compounds, 0.031% hits; Rango CFP/YFP FRET sensor + importin beta, 45 min; calls by dose curve; further: nearly all actives have a fitted effect of over 15% in size
Target sequence (Q14974 whole entry, looked up): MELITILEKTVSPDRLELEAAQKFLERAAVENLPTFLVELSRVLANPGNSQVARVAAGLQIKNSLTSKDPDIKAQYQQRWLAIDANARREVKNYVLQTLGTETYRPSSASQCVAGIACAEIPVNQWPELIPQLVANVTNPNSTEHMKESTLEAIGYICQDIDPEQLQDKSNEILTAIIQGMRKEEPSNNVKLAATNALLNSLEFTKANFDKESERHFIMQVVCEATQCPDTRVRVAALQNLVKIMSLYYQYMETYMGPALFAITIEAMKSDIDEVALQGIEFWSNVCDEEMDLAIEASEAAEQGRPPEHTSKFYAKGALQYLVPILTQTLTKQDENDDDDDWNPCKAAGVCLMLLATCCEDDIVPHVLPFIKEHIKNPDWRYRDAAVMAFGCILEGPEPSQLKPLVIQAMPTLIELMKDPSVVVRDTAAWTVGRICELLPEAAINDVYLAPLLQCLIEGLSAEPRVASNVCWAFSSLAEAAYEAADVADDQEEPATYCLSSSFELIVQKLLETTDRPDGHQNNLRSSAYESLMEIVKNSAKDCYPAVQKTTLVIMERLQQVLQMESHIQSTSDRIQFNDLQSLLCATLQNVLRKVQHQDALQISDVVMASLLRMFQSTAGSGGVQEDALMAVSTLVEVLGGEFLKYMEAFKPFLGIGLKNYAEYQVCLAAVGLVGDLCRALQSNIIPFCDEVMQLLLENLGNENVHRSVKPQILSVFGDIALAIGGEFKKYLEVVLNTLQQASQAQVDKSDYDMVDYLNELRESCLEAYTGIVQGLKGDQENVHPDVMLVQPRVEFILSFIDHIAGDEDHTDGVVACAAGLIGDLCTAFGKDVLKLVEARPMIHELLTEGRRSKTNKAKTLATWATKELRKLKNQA
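FRET biosensor (snurportin 1 IBB flanked by EYFP and cerulean), 50 nM, with compound 5 min, then 0.125 microM importin beta in PBS, 1 mM DTT, 0.02% Tween-20, 0.1% BSA. CFP/YFP ratio read after 45 min at room temperature; pre-read flags interference.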
Numbers stand for hits; i = inactive; ? = inconclusive; nt = no result given; [ ] = remark or other dose. Unless noted, the call rests on the fitted dose curve; in most records, active means well fitted curve in the direction sought with a large enough effect; inconclusive means small, poorly fitted or top-dose-only effect, or another doubt; inactive means no such curve, though single readings can be large; an effect the other way counts as inactive or inconclusive.

SMILES	PI5P4K alpha inh	VDR inh	KAT2A inh	PLK1 PBD block	Rango dissoc inh	Rango-impB inh
Cc1ccc2c(c1)N(CCCC(=O)Nc1cccc(C(F)(F)F)c1)C(=O)CO2	i	?	i	26.7µM	i	i
N#Cc1c(=O)c2nc(NCCCO)ncc2n2c(=O)c3ccccc3[nH]c12	-65	i	i	i	?	?
CC(C)n1c(S(=O)(=O)O)nc2ccccc21	i	i	i	i	i	i
Cc1ccc2c(c1)c1c(c(=O)n(-c3ccccc3C)c(=O)n1CC(=O)NCCC1=CCCCC1)n2C	nt	i	i	nt	nt	nt
COC(=O)/C=C1/SC(=NC(=O)c2ccc(Cl)cc2)NC1=O	i	?	nt	33.6µM	i	i
COc1ccccc1N(C(=O)CCl)c1cn(C(C)=O)c2ccccc12	i	i	i	i	i	i
Cc1ccc(C)c(Cn2c(SCC(=O)N(C)Cc3ccccc3)nc3ccccc32)c1	nt	i	i	nt	nt	nt
CC(C)C1N=C(c2ccc3c(c2)OCO3)CC(c2ccccc2O)N1 (stereo not drawn)	i	79µM	i	i	i	i
C/C(=N\NC(=O)c1cc2ccccc2cc1O)c1cccs1	i	i	i	i	?	?
CCOc1ccc(C=NNc2ccc(S(=O)(=O)Nc3ccccc3C(=O)O)cc2[N+](=O)[O-])cc1	?	i	?	18.9µM	i	?
O=Cc1c(Sc2ccccc2)nc2ccccn2c1=O	?	i	i[0.501 µM]	3.36µM	i	i
Nc1nonc1-n1nnc(C(=O)N/N=C/c2cccc(F)c2)c1CN1CCCC1	i	i	nt	i	i	i
CCOC(=O)CS(=O)(=O)c1nc(-c2ccc(F)cc2)cc(C(F)(F)F)n1	i	?	i	5.32µM	i	i
COc1cc(/C=C/[N+](=O)[O-])ccc1OCc1cccc(C(=O)O)c1	-54.6	20µM	i	5.97µM	i	?
CC(=O)Nc1ccc(Sc2ccccc2C(=O)O)cc1	?	i	i	i	i	i
Cc1ccc(NC(=O)CCn2nc(C)c(S(=O)(=O)N3CCCCC3)c2C)cc1Cl	nt	i	i	nt	nt	nt
COc1cc2cc(CNc3ccc(C)cc3)c(=O)n(CC(=O)Nc3ccc(F)cc3F)c2cc1OC	nt	i	i	nt	nt	nt
COc1ccc(CCNc2nc(-c3ccc(OC)c(OC)c3)cc(C(F)(F)F)n2)cc1OC	nt	i	i	nt	nt	nt
O=[N+]([O-])c1ccc(O)c(/C=N/n2cnc3ccccc32)c1	i	i	i	i	i	i
O=C(CCC1CCCCC1)NCCN1C2=NC[C@H](Cc3ccc(O)cc3)N2C[C@H]1Cc1ccc(O)cc1	i	i	i	?	i	i
CCC(=O)Oc1ccc2c(c1)O/C(=C\c1ccco1)C2=O	-65.4	i	i	?	?	?
O=C(N/N=C/c1c[nH]c2ccccc12)c1cc(-c2ccc3ccccc3c2)n[nH]1	-57	i	i	i	i	i
COc1cccc2cc(C(=O)Nc3ccc(CC(=O)O)cc3)c(=O)oc12	nt	i	i	nt	nt	nt
CC(C)CCn1c(=O)c2sccc2n2c(CCCC(=O)Nc3ccc(F)c(Cl)c3)nnc12	nt	i	i	nt	nt	nt
N#Cc1ccccc1CSC1=NCCS1	i	i	i	i	i	i
SMILES	PI5P4K alpha inh	VDR inh	KAT2A inh	PLK1 PBD block	Rango dissoc inh	Rango-impB inh
Cc1ccc(S(=O)(=O)Nc2nnc(CC(C)(C)C)s2)cc1	i	i	i	26.7µM	i	i
COc1ccc(C2C(C(=O)Nc3cc(C)on3)c3ccccc3C(=O)N2C)cc1 (stereo not drawn)	i	i	i	23.8µM	i	i
COc1ccc(C(=O)c2oc3ccccc3c2NC(=O)c2nc(SC)ncc2Cl)cc1Cl	nt	i	i	nt	nt	nt
Cc1ccc(NC(=O)CN2C(=O)S/C(=C\c3cc(Cl)c(OCC(=O)O)c(Cl)c3)C2=O)cc1	?	70.8µM	i	23.8µM	i	?
Nc1nonc1-n1nnc(C(=O)N/N=C/c2cccc(Cl)c2)c1CN1CCCC1	i	i	nt	30µM	i	i
COc1cccc(CNC(=O)CNS(=O)(=O)c2ccc3nc(C)sc3c2)c1	nt	i	i	nt	nt	nt
